# Bioassay records deposited in PubChem BioAssay by several laboratories.
# Calpain2 inh: inhibitors of pig calpain II, primary screen, biochemical, fluorogenic peptide substrate, 1536-well; purified calpain II, 30 min; inhibition, % at 16 µM; actives 0.37% (n = 220,000); AID 1236, 2008;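 active = inhibition above about 50%, limit read from the data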
# ROMK primary: ROMK potassium channel modulators, primary screen, cell-based, thallium flux, MLSMR library. B-score at 10 µM. Tet-inducible ROMK, thallium flux fluorescence; actives lie on both sides. ATP-sensitive inward rectifier potassium channel 1 (Homo sapiens), P48048. actives 2% (n = 130,000);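 active = signal ratio slope over the read window, or its plate-corrected B-score, at least 3 SD from the plate mean, either direction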;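 also: B-score of the F/F0 ratio slope over 7 to 12 s after thallium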
# Target sequence (P48048 whole entry, looked up): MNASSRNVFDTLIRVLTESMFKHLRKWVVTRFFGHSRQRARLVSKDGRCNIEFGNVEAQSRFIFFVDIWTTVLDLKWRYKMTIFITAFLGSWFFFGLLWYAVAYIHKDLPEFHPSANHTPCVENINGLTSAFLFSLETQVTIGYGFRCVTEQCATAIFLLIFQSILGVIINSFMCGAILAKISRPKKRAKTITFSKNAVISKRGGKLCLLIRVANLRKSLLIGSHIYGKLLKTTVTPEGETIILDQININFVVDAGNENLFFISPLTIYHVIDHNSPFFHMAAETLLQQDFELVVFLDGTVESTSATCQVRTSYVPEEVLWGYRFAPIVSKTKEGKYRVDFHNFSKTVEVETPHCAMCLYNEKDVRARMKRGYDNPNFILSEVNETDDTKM
# Efa HMGR inh: inhibitors of E. faecalis class II HMGR, primary screen, biochemical, Enterococcus faecalis | purified E. faecalis HMGR, NADPH absorbance 340 nm kinetic | HMG-CoA reductase (Enterococcus faecalis, mvaE) | actives 0.41% (n = 190,000) | inhibition, % at 10 µM;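 active = inhibition above a set limit, the median over all tested compounds plus 3 SD, cut at about 9.5% in these data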;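 also: enzyme runs in reverse so mevalonate oxidation gives rising NADPH absorbance; 0% = complete reaction with DMSO and 100% = background rate lacking mevalonate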
# Arbovirus anti: antivirals against arbovirus infection, primary screen, cell-based, full library, 10K replicate subset | arbovirus infection cell-based antiviral screen | inhibition, % at 10 µM | actives 0.37% (n = 200,000); in the data active = inhibition above about 30%
# HSV augment: enhancers of HSV replication in host cells, fold increase, host cell viability; maximum fold increase; HSV replication augmentation in cells; actives 0.005% (n = 220,000); in the data active = maximum fold increase above about 1.5; tested in PC3 cells
# * marks the source's active call; other numbers are inactive results; i = inactive; u = inconclusive; x = no result given. The list is not random: actives were taken first. Their share in the collection is about 2.1%.
SMILES,Calpain2 inh,ROMK primary,Efa HMGR inh,Arbovirus anti,HSV augment
Fc1ccccc1N1CCN(Cc2nc(-c3ccc(Cl)cc3Cl)no2)CC1,16,x,-11,31*,i
CCc1ccc(C2=CC(c3cc(Br)ccc3F)n3ncnc3N2)cc1 (configuration not stated),-60,x,2,62*,i
Cc1ccn2c(Nc3ccc4c(c3)OCO4)c(-c3ccc(O)cc3)nc2c1,-20,-2.3,x,x,i
COc1ccc(S(=O)(=O)N2CCCCCC2)cc1C(=O)OCc1c(C)noc1C,-11,-6.7*,-3,-5,i
CCOc1ccc(-n2c(SCC(=O)Nc3cc(OC)c([N+](=O)[O-])cc3C)nc3ccccc32)cc1,-3,x,-5,54*,i
COc1ccc(/C=C/c2nc3sc4c(c3c(=O)o2)CCC4)cc1,x,x,x,x,i
COc1cc(NS(=O)(=O)c2ccc(NC(=S)NC(=O)c3sc4ccccc4c3Cl)cc2)ncn1,57*,x,0,0,i
CC(NC(=O)c1ccc(OC2CCN(S(=O)(=O)N(C)C)CC2)cc1)C1CC1 (configuration not stated),44,-0.45,-2,2,i
COc1ccc(-c2cc(-c3ccc(Br)cc3)nc3ncnn23)cc1OC,i,x,-4,72*,i
CCOC(=O)/C(C#N)=C1\SS/C(=C(/C#N)C(=O)OCC)S1,-1,x,x,x,i
CCOC(=O)c1ccccc1NC(=O)N[C@@H](C)C(=O)OC,-13,2.3*,-7,8,i
O=C(CCc1nnc(-c2ccsc2)o1)N1CCCCC1CCn1ccnc1 (configuration not stated),-9,-2,0,0,i
Cc1ccc(C(=O)NC(C)c2ccc3c(c2)OCO3)s1 (configuration not stated),-24,0.06,13*,13,i
Cc1cccc(C(=O)NC(=S)NNC(=O)Cc2ccccc2)c1,12,-0.012,-2,-31,i
CCCC(=O)Nc1ccc(Cl)c(NC(=O)c2ccco2)c1,5,x,5,-8,i
CCN(C(=O)CN1CCOCC1)c1c(N)n(Cc2ccccc2)c(=O)[nH]c1=O,-30,-0.51,1,1,i
COc1ccccc1/C=N/NC(=S)NCc1ccco1,60*,-0.19,x,x,i
CCOC(=O)Cc1nnc(NC(=O)c2ccccc2OCC)s1,-7,0.22,-3,78*,i
Cc1ccc2c(CSc3nncn3C)cc(=O)oc2c1C,9,0.92,-3,11,i
COC(=O)CCC(=O)NC(=S)Nc1ccc(S(=O)(=O)Nc2cc(OC)nc(OC)n2)cc1,17,-0.036,-1,1,i
COc1ccc(CNC(=O)C2CCCN2S(=O)(=O)c2ccc(Cl)cc2)cc1 (configuration not stated),0,x,18*,-6,i
CN(C(=O)Cc1c(C(=O)O)n(C)c2ccccc12)c1ccc(F)cc1,-15,0.57,-3,6,i
COc1ccc2c(c1)oc(=O)c1c3ccccc3[nH]c21,-70,0.0033,-1,0,i
COc1ccc(/C=C/C(=O)NC(CCSC)C(=O)O)cc1 (configuration not stated),-14,0.0099,-3,-3,i
CNCCCC1Sc2ccccc2Oc2ccccc21 (configuration not stated),16,-3.7*,-3,-36,i
SMILES,Calpain2 inh,ROMK primary,Efa HMGR inh,Arbovirus anti,HSV augment
CCC(C)N=C1Sc2nc3ccc(C)cc3cc2CN1CCOC (configuration not stated),6,-1.6,9.6*,3,i
Cc1ccc(-c2[nH]ncc2/C=N/n2c(COc3ccccc3C)nc3ccccc3c2=O)cc1,61*,0.11,-4,-36,i
c1ccc(N2CCN(c3ncnc4scc(-c5cccs5)c34)CC2)cc1,54*,x,2,17,i
CCN(CC)C1=C(Cl)C(=O)C(Cl)C12OCCO2 (configuration not stated),17,x,x,x,i
O=C(Nc1cccnc1)c1ccc(COc2cc(Cl)ccc2Cl)o1,8,x,-9,-24,i
COc1ccc(-c2csc(NC(=O)Cc3cccc4ccccc34)c2C(=O)O)cc1,2,0.58,1,47*,x
Cc1ccc(N=C2S/C(=C\c3cn(CC(=O)O)c4ccccc34)C(=O)N2C)cc1,-2,0.23,-5,19,i
CC(C)(C)c1ccc(C(=O)NC(=S)NCC2CCCO2)cc1 (configuration not stated),10,-1.5,-2,40*,i
NC(=S)N/N=C1/CCSc2ccc3ccccc3c21,38,-3.2*,-5,4,i
COc1cc(C(=O)NCCCNc2ccc([N+](=O)[O-])cc2)cc(OC)c1OC,-3,-1.1,-2,5,i
O=C(c1ccc(N2C(=O)C3C4c5ccccc5C(c5ccccc54)C3C2=O)cc1)N1CCOCC1 (configuration not stated),-17,x,2,2,i
CC(=O)Nc1ccc(S(=O)(=O)N2CCN(c3cnn(C)c(=O)c3Cl)CC2)cc1,-3,0.95,-4,7,i
Cc1nnc(SCc2ccccc2Cl)n1CC1CCCO1 (configuration not stated),0,0.084,16*,-1,i
O=C(/C=C/c1cccs1)NC(=S)NNC(=O)c1ccccc1O,-17,3.1*,-3,-26,i
Nc1cc(S(=O)(=O)N2CCCCC2)ccc1Oc1ccc(Cl)cc1,64*,-0.44,0,-1,i
COc1ccc(/C=C(/C(=O)c2cccs2)N2C=CC=CC2=C(C#N)C#N)cc1,-95,x,-2,-32,u
O=c1[nH]c2ccc(S(=O)(=O)N3CCN(c4ccccc4F)CC3)cc2s1,-70,x,-2,38*,i
Cc1ccc(OC(=O)CCN2C(=O)c3ccccc3C2=O)cc1C,-4,0.42,2,1,i
COc1ccc(/C=C2\CC/C(=C\c3ccc(OC)cc3OC)C2=O)c(OC)c1,-46,-2.7*,-3,-6,u
CCCCn1c(CCC(=O)O)nc2cc(S(=O)(=O)N(CC)CC)ccc21,-9,x,x,x,i
COc1cccc(C(=O)Nc2cccc(C(C)=O)c2)c1,23,-0.28,-5,-2,i
CCOC(=O)C1(C)NC(c2ccco2)C2C(=O)N(CC)C(=O)C21 (configuration not stated),3,-0.041,0,-1,i
CC(C)Cc1ccc(C(C)NC(=O)c2ccc(=O)[nH]c2)cc1 (configuration not stated),3,-1.4,0,4,i
CN(CC1CCOCC1)C(=O)CC1C(=O)NCCN1CC1CCCCC1 (configuration not stated),-49,0.37,-1,-2,x
O=S1(=O)C=C(SCc2ccc(Cl)c(Cl)c2)Nc2ccccc21,53*,x,-1,-3,i
Cc1noc(C)c1CSc1nc2ccccc2c(=O)n1-c1ccccc1,23,3,-7,-28,i
CC1CCc2c(sc(NC(=S)NC(=O)c3ccccc3)c2C#N)C1 (configuration not stated),8,x,x,x,i
Cc1ccccc1-n1nc(CSc2nc3ccccc3[nH]2)c(-c2ccccc2)c1N,9,x,-7,40*,i
